Laboratory results: PubChem BioAssay (NCI)
Compounds without any hit were thinned out: in the full panel of roughly 83,000, 20% have a hit.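 Testing used 96-well plates and a 48-hour single-concentration exposure. Example: -40 means 40% of the starting cells died.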 Values without a mark were called inactive. Activity calls are given as the source filed them. How the source made its calls: active means growth percent below 10; inactive means the rest.

Assays:
Assay in all cases: NCI-60 one-dose screen, 48 h (100 = growth as untreated, 0 = no growth, -100 = all killed)
Conditions in all cases: 10 µM unless noted
[1] = system: DU-145 prostate
[2] = system: K-562 leukemia
[3] = system: MALME-3M melanoma
[4] = system: MDA-MB-231 breast
[5] = system: RXF 393 renal
[6] = system: SF-268 CNS
[7] = system: SF-295 CNS
[8] = system: SF-539 CNS
[9] = system: UACC-257 melanoma
[10] = system: M14 melanoma
[11] = system: HCT-15 colon
[12] = system: HT29 colon
[13] = system: SNB-75 CNS
[14] = system: SNB-19 CNS
[15] = system: U251 CNS
[16] = system: PC-3 prostate
[17] = system: SK-MEL-5 melanoma
[18] = system: UACC-62 melanoma
[19] = system: LOX IMVI melanoma
[20] = system: SK-MEL-28 melanoma

Row | Structure (SMILES) | growth [1] | growth [2] | growth [3] | growth [4] | growth [5] | growth [6] | growth [7] | growth [8] | growth [9] | growth [10] | growth [11] | growth [12] | growth [13] | growth [14] | growth [15] | growth [16] | growth [17] | growth [18] | growth [19] | growth [20] [%]
1 | CCN(CC)CCCC(C)Nc1cnc(C(=O)Nc2cccc3ccc(OC)nc23)cn1 (stereo not drawn) | 78.8% | -57.1% (active) | -69.8% (active) | 71.8% | 46% | 63% | 101% | 0.457% (active) | -39% (active) | -75.6% (active) | -25.6% (active) | -47.2% (active) | 75.9% | 94.9% | 56.1% | 69.5% | 5.4% (active) | -57.8% (active) | -89.9% (active) | 
2 | CCN(CC)CCCC(C)Nc1cnc(C(=O)Nc2cc(C)cc3cccnc23)cn1 (stereo not drawn) | 80.7% | 25.9% | 107% | 89.2% | 72.3% | 66.1% | 98.9% | 86.9% | 71.7% | 98.6% | 59.9% | 37.3% | 78.3% | 89.2% | 78.4% | 83.1% | 83.1% | 98.6% | 87% | 
3 | COc1cc2nccc(Oc3ccc(NC(=O)C4(C(=O)Nc5ccc(F)cc5)CC4)cc3)c2cc1Oc1ccc(N)cn1 | 49.5% | 3.07% (active) | 43.1% | 42.7% | 11.5% | 36.8% | 0.157% (active) | 5.06% (active) | 34% | 39.8% | 27.9% | 9.65% (active) | -12.5% (active) | 54.5% | 33.6% | 24.5% | 39.2% | 5.29% (active) | 10.7% | 
4 | CC[C@H](Nc1nc(N)nc(N)c1Cl)c1nc2cccc(NCc3ccc(C(=O)NO)cc3)c2c(=O)n1-c1ccccc1 | -0.88% (active) | 3.11% (active) | 20.2% | -10.8% (active) | -52.5% (active) | 4.81% (active) | 13.2% | -74.2% (active) | -0.0784% (active) | -13% (active) | 40.9% | 6.69% (active) | -3.96% (active) | 7.79% (active) | -65.6% (active) | -57.2% (active) | -26.3% (active) | -56.8% (active) | -86.2% (active) | 
5 | Fc1ccc2c(CN3CCO[C@H](COc4cccc(Cl)c4)C3)c[nH]c2c1 | 42.6% | 32.1% | 81.9% | 66.8% | 82.9% | 81.1% | 41.1% | 56.7% | 53.6% | 54.4% | 59.1% | 47.4% | 59% | 56.8% | 44.7% | 36.7% | 63.4% | 60.2% | 45.9% | 
6 | COc1ccc2[nH]c(C(=O)OCc3ccc4cccc(O)c4n3)cc2c1 | -91.8% (active) | -3.39% (active) | -76.2% (active) | -70.8% (active) | -92.2% (active) | -65.6% (active) | 73.7% | -92.7% (active) | -70.7% (active) | -75.6% (active) | -43.8% (active) | -73.1% (active) | -29.1% (active) | 50.8% | 22.1% | -55.7% (active) | -56.9% (active) | -81% (active) | -89.1% (active) | 
7 | C/C=C(\C)C(C(=O)NC1CCCCC1)N(C(=O)C1CCc2cc(F)ccc2O1)c1ccc([N+](=O)[O-])cc1 (stereo not drawn) | 105% | 80.7% | 92.4% | 77.7% | 98.4% | 87% | 82.5% | 92.8% | 93% | 82.4% | 74% | 74.4% | 72.8% | 85.7% | 93.1% | 72.7% | 42.1% | 70.1% | 87.7% | 
8 | c1ccc2c(c1)cnc1ccccc12 | 111% | 97.2% | 127% | 108% | 88.5% | 97.4% | 113% | 101% | 103% | 99.6% | 98.4% | 94.6% | 93.6% | 99.2% | 109% | 102% | 98.5% | 98.9% | 104% | 118
9 | C=C(C)[C@@H]1CC[C@]2(C)[C@H](CC=C3[C@@H]4C[C@](C)(C(=O)N5CCN(C)CC5)CC[C@]4(C)CC[C@]32C)[C@@]1(C)CCC#N | 88.3% | 23.4% | 77% | 85.9% | 84.9% | 72.5% | 95% | 70.2% | 51.4% | 66.6% | 38.2% | 33.2% | 79.1% | 89.4% | 50% | 30.6% | 18.9% | 53.5% | 47.6% | 
10 | N#Cc1nc(-c2cccc(Br)c2)cc(-c2ccc(Nc3nc(N4CCCCC4)nc(N4CCCCC4)n3)cc2)c1N | -39% (active) | 4.51% (active) | -80.9% (active) | -67.4% (active) | -70.9% (active) | 5.03% (active) | 82.8% | -75.9% (active) | -35.8% (active) | 2.1% (active) | -39% (active) | -24.6% (active) | -45.1% (active) | 52.7% | -15.8% (active) | 12% | -49.3% (active) | -35.9% (active) | -95.7% (active) | 
11 | Cc1ccc(C2CC(c3cccs3)=NN2c2ccc(S(N)(=O)=O)cc2)s1 (stereo not drawn) | 99.2% | 77.9% | 79.4% | 91.6% | 93.1% | 96.5% | 98.3% | 104% | 36.3% | 81.9% | 80.8% | 86.5% | 74.5% | 84.8% | 78.5% | 56.4% | 65.7% | 44.1% | 104% | 64.9
12 | COc1ccc2cc(-c3nc(C)c(C(C)=O)c(-c4ccc(C)cc4)n3)ccc2c1 | 107% | 125% | 91.2% | 81% | 81.6% | 101% | 99.6% | 89.6% | 101% | 91.1% | 88.2% | 82.4% | 98.5% | 92.8% | 94.5% | 85.9% | 75.4% | 71.7% | 101% | 101
13 | C=C(C)C1CCC2(C(=O)O)CCC3(C)C(CCC4C5(C)CCC(O)C(C)(C)C5CCC43C)C12 (stereo not drawn) | -55.5% (active) | -34.1% (active) | -17.4% (active) | -8.05% (active) | -68.8% (active) | 16.3% | -14.8% (active) | -54.1% (active) | -17.2% (active) | -49.9% (active) | 26.9% | -9.19% (active) | -24.8% (active) | 9.23% (active) | -45.3% (active) | 8.63% (active) | -75.8% (active) | 50.5% | 8.78% (active) | 
14 | Cc1cc(C)c2c(n1)sc1c(Nc3ccc(Cl)cc3Cl)ncnc12 | 20.3% | 42.9% | 53.4% | 58.7% | 28.8% | 17.9% | 14.3% | 4.9% (active) | 36.4% | -34.3% (active) | 46.2% | 38.9% | 39.7% | 32.4% | 25% | 50.9% | 25.5% | 15.6% | 10.2% | 61.4
15 | COc1ccc(NC(=O)/C=C/c2ccc(NC(=O)N3CCCC3)cc2)cn1 | 106% | 99.4% | 96.8% | 97.5% | 109% | 101% | 99.8% | 97% | 103% | 103% | 94.1% | 106% | 102% | 102% | 98.6% | 96.5% | 99.8% | 101% | 98.4% | 
16 | COc1c(-c2cc(-c3ccc(C)o3)[nH]c(=O)n2)c(O)cc2occc12 | 78.2% | 16.8% | 69.2% | 70.8% | 56.3% | 69.8% | 77.6% | 69.9% | 78.7% | 44.7% | 32.6% | 96% | 50% | 65.9% | 63.5% | 69.4% | 76.8% | 48.1% | 58.2% | 
